This passage reports growth results from PubChem BioAssay (NCI).

About 83,000 compounds went through this panel and 20% of them were active in at least one assay; those are over-represented in the sample as a whole.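 Cell lines were cultured in 96-well plates, exposed to a single compound concentration, and assessed for percent growth 48 hours later.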 Unmarked numbers belong to inactive results. Calls of active or inactive are those of the source. How the source made its calls: active means growth percent below 10; inactive means the rest.

Assay in all cases: NCI-60 one-dose screen, 48 h (100 = growth as untreated, 0 = no growth, -100 = all killed)
Common to all, as to conditions: 10 µM unless noted

The subject of experiment [1] is MOLT-4 leukemia.
Experiment [2] relates to SR leukemia.
The subject of experiment [3] is RPMI-8226 leukemia.
For experiment [4], the system named is OVCAR-8 ovarian.
Experiment [5] relates to OVCAR-5 ovarian.
Experiment [6] relates to OVCAR-4 ovarian.
The test system of experiment [7] is SK-OV-3 ovarian.
Experiment [8] deals with IGROV1 ovarian.
In experiment [9] the test system is OVCAR-3 ovarian.
Experiment [10] deals with HS 578T breast.
In experiment [11] the test system is NCI/ADR-RES ovarian.
The subject of experiment [12] is T-47D breast.
For experiment [13], the system named is BT-549 breast.
Experiment [14] concerns MDA-MB-435 melanoma.
Experiment [15] deals with SW-620 colon.
The test system of experiment [16] is MCF7 breast.
The test system of experiment [17] is HCT-116 colon.
The subject of experiment [18] is HCC-2998 colon.
In experiment [19] the test system is KM12 colon.

Turning to `O=C(O)C(O)C(O)C1[O][Sb]([c]2ccc([N+](=O)[O-])cc2)[O]C1CO` (stereo not drawn), the growth was 98.2% in experiment [1]; 102% in [2]; 99.2% in [3]; 105% in experiment [4]; 103% in [5]; 112% in experiment [6]. For the same compound, the growth was 129% in experiment [7]; 111% in experiment [8]; 114% in [9]; 93.8% in experiment [10]; 111% in experiment [11]; 109% in experiment [12]. The growth is 114% in experiment [13]; 107% in experiment [14]; 103% in experiment [15]; 93.9% in experiment [16]; 104% in experiment [17]; 105% in [18]. In [19], the growth is 108%.

Take `O=C1C2C(C(=O)[N]1[Hg][c]1ccccc1)C1(Cl)C(Cl)=C(Cl)C2(Cl)C1(Cl)Cl` (stereo not drawn): the growth was -2.76% (active) in experiment [1]; -23.6% (active) in [2]; -40.8% (active) in experiment [3]; -47.4% (active) in experiment [4]; 73% in experiment [5]; 5.55% (active) in experiment [6]. In addition, the growth in [7] is 62.1%; in experiment [8], -39.3% (active); in experiment [9] it was -85.5% (active); in [10] it was -14.1% (active); in experiment [11], 40.6%; in experiment [12] it was -36.9% (active). For the same compound, the growth in [13] was -89% (active); in experiment [14], -78% (active); in experiment [15], -78.4% (active); in experiment [16], -55.3% (active); in [17], -77.7% (active); in experiment [18] it was 11.7%. The growth in experiment [19] is 74.6%.

Consider `CC(=O)O[C@H]1CC[C@@]2(C)C(=CC[C@H]3[C@@H]4C[C@@H](N5CC5)[C@H](C(C)=O)[C@@]4(C)CC[C@@H]32)C1`, for which the growth was 63.4% in experiment [1]; 58.6% in experiment [2]; 79.3% in [3]; 88.5% in experiment [4]; 99.5% in experiment [5]; 80.3% in experiment [6]. Further, the growth in [7] is 99.9%; in experiment [8], 86.2%; in experiment [9] it was 109%; in experiment [10] it was 98%; in [11], 92.9%; in experiment [12], 88.3%. Further, the growth is 100% in experiment [13]; 99.9% in experiment [14]; 89.6% in experiment [15]; 72.8% in [16]; 85.9% in experiment [17]; 106% in experiment [18]. The growth in experiment [19] was 106%.

In the case of `Clc1cccc(N2COOC3(OOC2)C2CC4CC(C2)CC3C4)c1`, the growth in [1] is 77.8%; in [2], 37.7%; in [3] it was 53.8%; in experiment [4], 58.1%; in experiment [5] it was 84.3%; in experiment [6] it was 95.3%. Further, the growth in [7] is 98.1%; in [8] it was -54.4% (active); in experiment [9] it was 19.2%; in experiment [10], 88.6%; in experiment [11] it was 44.4%; in [12], 69.4%. Also, the growth in experiment [13] is 88%; in experiment [14], 73.3%; in experiment [15], 95.5%; in [16], 93.1%; in experiment [17] it was 88.2%; in [18], 98.1%. For the same compound, the growth in experiment [19] was 65.7%.

On to `Cc1cc(-c2nc3cc(F)ccc3[se]2)cc(F)c1N`, for which the growth was 83.6% in experiment [1]; 23.9% in experiment [2]; 66.8% in [3]; 104% in [4]; 51.2% in experiment [5]; 63.3% in [6]. Moreover, the growth was 73.6% in experiment [7]; 37.3% in [8]; 87.2% in experiment [9]; 102% in [10]; 98.7% in experiment [11]; 14.2% in [12]. Further, the growth in experiment [13] is 84.4%; in [14], 101%; in experiment [15] it was 90.7%; in [16], 2.88% (active); in [17], 71.2%; in experiment [18], 35.5%. Moreover, the growth in experiment [19] is 61.2%.

For `COC(=O)[C@H](Cc1ccccc1)NNC(=O)c1csc([C@@H](C[C@H](C(C)C)N(C)C(=O)[C@@H](NC(=O)[C@H]2CCCCN2C)C2CC2)OC(C)=O)n1`, the growth in experiment [1] is 7.86% (active); in [2], 5.77% (active); in experiment [3] it was 7.38% (active); in experiment [4] it was 24.1%; in experiment [5], 32.5%; in experiment [6], 41.3%. The growth in experiment [7] was 19.8%; in [8] it was 27.4%; in experiment [9], 4.06% (active); in [10], 9.52% (active); in experiment [11] it was 32.9%; in experiment [12] it was 37.7%. For the same compound, the growth was -0.476% (active) in experiment [13]; -55.8% (active) in experiment [14]; 24.4% in [15]; 16.3% in [16]; 1.19% (active) in experiment [17]; 10.8% in [18]. The growth in experiment [19] was 5.13% (active).

With `CCCCCCCCCCCCCCCCCC1OC[C@@H](COC(=O)O[C@@H](C(=O)O[C@H]2C[C@@]3(O)[C@@H](OC(=O)c4ccccc4)[C@@H]4[C@]5(OC(C)=O)CO[C@@H]5C[C@H](O)[C@@]4(C)C(=O)[C@H](OC(C)=O)C(=C2C)C3(C)C)[C@@H](NC(=O)c2ccccc2)c2ccccc2)O1` (stereo partly drawn), the growth was 58.7% in experiment [1]; 47.8% in [2]; 15.2% in experiment [3]; 64.8% in experiment [4]; 53.9% in [5]; 80.8% in [6]. Also, the growth in experiment [7] was 57.9%; in [8], 50.4%; in experiment [9], 29.2%; in [10], 57.3%; in experiment [11] it was 106%; in [12], 51.9%. The growth in experiment [13] was 55.2%; in experiment [14], -41.2% (active); in experiment [15], 45.7%; in experiment [16] it was 24.9%; in [17] it was 23.4%; in experiment [18], 56.8%. Further, the growth in experiment [19] is 28.7%.
